Compounds with a hit are over-represented: about 22% of the library has one in this group of screens.
CYP2C9 act – human CYP2C9 activators, primary screen, biochemical, luminescence | AID 1024, 2008 | 1.4% of 96,000 active | activation factor at 5 µM | recombinant CYP2C9, luciferin-H conversion; hits give high values; factor 1 = untreated enzyme, 0 = blocked | Cytochrome P450 2C9 (Homo sapiens), P11712;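 active means activation factor of 2 or more for CYP2C9 at a 5 µM dose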
Measles CPE – compounds protecting cells from measles virus cytopathic effect, primary screen, measles RdRp inhibitor project, single point, MLSMR library, absorbance; Measles virus-infected cells, CPE protection; protection (pct of control), % at 4 µM; 1.5% of 140,000 active; in the data active means protection mostly above about 24%, no sharp cut-off; inactive means mostly below about 26%
CYP2C19 activ – human CYP2C19 activators, primary screen, biochemical, luminescence; recombinant CYP2C19, luciferin-H EGE luminescence; hits give high values; 0 = fully inhibited enzyme, 1 = untreated enzyme; activation factor at 5 µM; 96,000 tested, under 10 active; AID 1025, 2008;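 active means activation factor of at least 2 at 5 µM in the primary screen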
Target sequence (P33261 whole entry, looked up): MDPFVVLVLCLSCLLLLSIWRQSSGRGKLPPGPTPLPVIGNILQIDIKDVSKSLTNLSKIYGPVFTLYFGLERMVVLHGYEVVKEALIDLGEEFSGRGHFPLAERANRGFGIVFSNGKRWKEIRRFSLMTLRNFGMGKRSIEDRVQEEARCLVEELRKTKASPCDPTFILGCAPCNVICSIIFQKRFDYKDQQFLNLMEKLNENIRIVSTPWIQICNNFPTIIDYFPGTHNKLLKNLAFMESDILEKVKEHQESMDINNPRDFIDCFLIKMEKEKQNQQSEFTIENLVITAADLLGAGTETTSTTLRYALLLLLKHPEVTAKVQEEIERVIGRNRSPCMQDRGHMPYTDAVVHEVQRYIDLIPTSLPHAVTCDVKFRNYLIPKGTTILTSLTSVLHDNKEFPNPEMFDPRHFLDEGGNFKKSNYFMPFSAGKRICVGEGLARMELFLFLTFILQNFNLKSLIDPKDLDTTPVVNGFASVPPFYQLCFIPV
CYP2C9 inh – blockers of cytochrome P450 2C9 activity – biochemical, luminescence, ADME assay, primary screen; CYP2C9 Supersomes, luciferin-H conversion; P11712; inhibition, % at 5 µM; 20% of 96,000 active;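 active means blocking of liver enzyme CYP2C9 beyond about 50% at 5 µM, limit read from the data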
CYP2C19 inhib – blockers of cytochrome P450 2C19 activity – biochemical, luminescence, ADME assay, primary screen; inhibition, % at 5 µM; CYP2C19 Supersomes, luciferin-H EGE luminescence, 30 min; AID 778, 2007; 21% of 96,000 active;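 active means CYP2C19 inhibition above a set limit at 5 µM in the primary screen, cut at about 50% in these data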
Hits are given with their value; . = inactive; / = not tested or not shown; ! = not confirmed by another sample.

SMILES	CYP2C9 act	Measles CPE	CYP2C19 activ	CYP2C9 inh	CYP2C19 inhib
O=C(NCCc1ccccc1)c1ccc2c(c1)N(Cc1ccccc1)C(=O)CS2=O (stereo not drawn)	.	.	.	86	.
CCCCn1c(SCC(=O)Nc2ccc3c(c2)OCO3)nc2c1c(=O)n(C)c(=O)n2C	.	.	.	.	.
Cc1cc(C)nc(NN2C(=O)/C(=C/c3ccc(O)cc3)SC2=S)n1	3.2	.	.	.	.
COc1cc2c(cc1NC(=O)COC(=O)C1CC(=O)N(Cc3ccco3)C1)oc1ccccc12 (stereo not drawn)	.	.	.	58.9	.
COc1ccc2[nH]c(=O)c(CN(Cc3cccs3)Cc3nnnn3C(C)(C)C)cc2c1	.	.	.	87.8	90.8
CCCS(=O)(=O)N1CCC(C(=O)NCc2ccc(F)cc2)CC1	/	.	/	/	/
S=C(NCCCN1CCOCC1)Nc1ccc(Cl)c(Cl)c1	/	.	/	/	/
CN(C)NC(=S)Nc1ccc(Cl)cc1	.	.	.	.	91
COc1ccc(N2CCN(C(=O)c3cn(C4CCCC4)c(=O)c4c3c3ccccc3n4C)CC2)cc1	.	.	.	90	77
CCC(=O)NC1=C(C#N)C2(CCCC2)Cc2ccccc21	.	.	.	.	.
Cc1ncc(N=Nc2ccccc2)c(-c2ccccc2)n1	.	.	.	.	.
COc1ccc(NC(=S)NCCc2ccccc2)c(OC)c1	.	.	.	.	90
CCN1C(=O)N/C(=C/c2ccc(C)o2)C1=O	/	.	/	/	/
COc1cccc(-c2ccc(C#N)c(SCC(=O)NCCc3ccccc3)n2)c1	/	.	/	/	/
Cc1n[nH]c(C)c1S(=O)(=O)N1CCCC(C(=O)Nc2nccs2)C1 (stereo not drawn)	.	.	.	73	61
COc1cccc(C(=O)CN(C(=O)c2ccc(Cl)c(Cl)c2)N2C(=O)C3CCCCC3C2=O)c1 (stereo not drawn)	.	.	.	.	.
Cc1sc2ncnc(NCCCO)c2c1C	.	.	.	.	.
c1ccc2ncc(-n3cnnn3)cc2c1	.	38	.	.	.
C[C@@H](C(=O)OCC(=O)Nc1cc(S(=O)(=O)N2CCOCC2)ccc1Cl)N1C(=O)C2CCCCC2C1=O (stereo partly drawn)	/	.	/	/	/
CCCC(c1nnnn1Cc1ccco1)N1CCN(c2cc(Cl)ccc2C)CC1 (stereo not drawn)	.	.	.	59.6	.
CCOC(=O)c1ccc(S(=O)(=O)Nc2cc(C(C)(C)C)no2)cc1	.	40	.	83	.
O=C1CC(c2ccc(F)cc2)SC(N(c2ccccc2)c2ccccc2)=N1 (stereo not drawn)	/	.	/	/	/
COCCn1c(=NC(=O)CSCC(=O)NC2CCCCC2)sc2cc(OC)ccc21	.	.	.	57	82
COc1ccc(C(=NNc2ccccc2C(=O)O)c2ccc(OC)cc2)cc1	/	.	/	/	/
O=C(/C=C/c1ccccc1Cl)c1ccc[nH]1	/	.	/	/	/
SMILES	CYP2C9 act	Measles CPE	CYP2C19 activ	CYP2C9 inh	CYP2C19 inhib
CC1=C(CC(=O)c2ccccc2)C(=O)c2ccccc2C1=O	.	.	.	68	63
Cn1c(=O)cc(OCCCC(=O)NC2CCCC2)c2ccccc21	.	.	.	.	.
C(=N\n1cnnc1)/c1ccc2ncccc2c1	.	.	.	.	57
Clc1nc(-c2ccccc2)cc(-c2ccccc2)n1	/	.	/	/	/
COc1ccc(C)cc1N(C(=O)COc1ccccc1)c1nc2ccccc2s1	/	.	/	/	/
COc1ccc(Cl)cc1NC(=S)N1CCN(C(=O)c2ccco2)CC1	2	.	.	.	.
CCOC(=O)c1cnc(SC2CCc3ccccc3C2=O)nc1N (stereo not drawn)	.	.	.	.	81
CC(C)c1ccc(OCc2ccc(C(=O)N3CCN(c4ccccn4)CC3)cc2)cc1	.	.	.	.	.
CCc1ccc(NC2=CC(=O)CC(c3ccco3)C2)cc1 (stereo not drawn)	.	.	.	52.6	53.7
CSc1cccc(NS(=O)(=O)c2cccc3nsnc23)c1	.	.	.	64	58
CCCn1c(SCc2ccc(Cl)cc2)nc2c1c(=O)[nH]c(=O)n2C	.	.	.	.	67.4
CCc1cc2cccc(C)c2nc1SCC(=O)N1CCN(C(=O)c2ccco2)CC1	.	.	.	57	.
CCOC(=O)c1c(C)[nH]c(C)c1C(=O)CSc1nc2ccccc2n1CCOC	/	.	/	/	/
Cc1ccccc1S(=O)(=O)c1c(C)cc(C)n(CC(C)C)c1=O	.	.	.	81	82
COc1ccc(S(=O)(=O)NCCOc2ccccc2)cc1OC	2.9	.	.	.	100.0
c1ccc(C(c2nnnn2C2CCCC2)N2CCCCCC2)nc1 (stereo not drawn)	.	.	.	.	52
Cc1nn(-c2nc3ccccc3s2)c(N)c1Sc1ccc(F)cc1	.	.	.	84.7	.
COc1cccc(OC)c1OCCCOc1c(OC)cccc1OC	.	.	.	.	76
O=C(O)CCC(=O)Nc1ccc(Br)c(Cl)c1	.	.	.	.	.
COCCn1c(SCC(=O)c2[nH]c(C)c(C(C)=O)c2C)nc2ccccc21	.	.	.	77.8	95.0
Cc1onc(-c2c(F)cccc2Cl)c1C(=O)NCc1ccco1	.	.	.	.	.
Cc1cc(Cn2ccnc2)c(C)cc1Cn1ccnc1	.	.	.	95	97
Cc1ccc(NC(=O)C2CCN(S(C)(=O)=O)CC2)cc1C	.	.	.	.	.
COc1ccc(-c2noc(CCC(=O)N3CCN(c4cccc(C(F)(F)F)c4)CC3)n2)cc1	.	.	.	83	70
O=C1c2ccccc2C(=O)N1CCC1=CCCCC1	.	.	.	.	61
SMILES	CYP2C9 act	Measles CPE	CYP2C19 activ	CYP2C9 inh	CYP2C19 inhib
S=C(NCc1cccnc1)Nc1ccc(Cl)c(Cl)c1	.	.	.	98	92
CC(=O)N1CCN(C(=O)Cn2c(=O)oc3ccccc32)CC1	.	.	.	.	.
O=C(Nc1cccc(F)c1)c1ccccc1	.	.	.	.	.
Cc1cc(NCCCN2CCOCC2)n2nc(C)c(-c3ccccc3)c2n1	.	.	.	71	.
CCC(c1nnnn1Cc1ccco1)N(Cc1ccccc1OC)Cc1cc2cc(C)ccc2[nH]c1=O (stereo not drawn)	.	.	.	51.4	.
CC(C)OCCCNC(=S)Nc1ccc(S(N)(=O)=O)cc1	/	.	/	/	/
CCOC(=O)CNC(=O)CSc1nc2cccnc2n1Cc1ccccc1	.	.	.	.	80
Cc1cc(C)nc(NCC(O)CNc2ccccc2C)n1 (stereo not drawn)	.	.	.	.	.
COc1cc(OC)cc(C(=O)NCc2n[nH]c(=S)n2-c2ccccc2)c1	.	.	.	.	64
COc1ccc(CNC(=O)CN(C(=O)c2cc3sccc3n2C)C2CCCC2)cc1	.	.	.	.	.
Cc1cc(C)nc(N2CCC(C(=O)NC3CCCc4ccccc43)CC2)n1 (stereo not drawn)	.	.	.	.	.
